Hits are enriched below; roughly 3% of the tested compounds scored in any of these assays.
Tau fibril FP: blocks human tau fibril formation measured by polarization. actives 0.39% (n = 280,000). K18 P301L tau heparin fibrillization, Alexa594 FP, 6 h. P10636. Potency, µM (titrated, usually from 57.7 µM), actives largely listed as inhibitors; further: nearly all actives have a fitted effect of over 55% in size
Target sequence (P10636 561-689 P618L limits assumed): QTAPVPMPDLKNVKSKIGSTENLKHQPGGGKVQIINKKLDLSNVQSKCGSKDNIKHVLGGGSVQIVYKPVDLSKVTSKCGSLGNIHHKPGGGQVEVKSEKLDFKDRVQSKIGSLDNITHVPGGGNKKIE
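Quantitative HTS format: compounds meet 15 uM recombinant K18 P301L tau and Alexa 594-tau tracer in 100 mM sodium acetate pH 7; 20 uM heparin triggers fibrillization at 37 C over 6 hr; FP gives the signal.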
Tau fluor cs: counter-screen for tau fibril formation inhibitors; tau K18 P301L Alexa594 fluorescence, heparin fibrillization; Potency, µM (titrated, usually from 57.7 µM); actives 0.93% (n = 280,000); AID 1463; further: nearly all actives have a fitted effect of over 55% in size
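Human tau K18 P301L (15 uM unlabeled, 0.24 uM Alexa 594-labeled) in 100 mM sodium acetate pH 7 with 20 uM heparin, 6 hr at 37 C. ThT 30 uM added, 1 hr ambient; Alexa 594 FP and total fluorescence read at 555/632 nm.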
TR SRC2 fluor cs: alters Texas Red total fluorescence, flagging assay interference; AID 1479; actives 0.29% (n = 280,000); Potency, µM (series often up to 106 µM); TRb/SRC2 Texas Red total fluorescence interference; active means well fitted curve in either direction with a large enough effect; inconclusive means small, poorly fitted or top-dose-only effect
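Human TRb ligand-binding domain at 0.6 uM with 20 nM Texas Red SRC2 peptide in Tris buffer containing 1 uM T3 and 5% DMSO, incubated with compound 5 h at ambient temperature. Total fluorescence (555/632 nm) calculated as parallel + 2 × perpendicular.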
Tau ThT inhib: blocks human tau fibril formation measured by thioflavin T | P10636 | actives 2.1% (n = 270,000) | recombinant tau K18 P301L (four-repeat tau fragment), heparin-induced fibrillization, ThT fluorescence | Potency, µM (doses to about 57.4 µM), most hits filed as inhibitors; further: nearly all actives have a fitted effect of over 55% in size
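Heparin-induced (20 uM) aggregation of recombinant human K18 P301L tau, 15 uM unlabeled with 0.24 uM labeled, pH 7 acetate buffer, 6 hr at 37 C with compound. Fibrils quantified by 30 uM ThT fluorescence after 1 hr ambient incubation.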
TRb-SRC2 inh: disrupts binding of human TR beta to SRC2 | TRbeta-SRC2 peptide binding, fluorescence polarization; receptor liganded with 1 µM T3 | actives 0.065% (n = 280,000) | Potency, µM (series often up to 106 µM), actives largely listed as inhibitors | AID 1469 | P10828; further: nearly all actives have a fitted effect of over 50% in size
Target sequence (P10828 whole entry, looked up): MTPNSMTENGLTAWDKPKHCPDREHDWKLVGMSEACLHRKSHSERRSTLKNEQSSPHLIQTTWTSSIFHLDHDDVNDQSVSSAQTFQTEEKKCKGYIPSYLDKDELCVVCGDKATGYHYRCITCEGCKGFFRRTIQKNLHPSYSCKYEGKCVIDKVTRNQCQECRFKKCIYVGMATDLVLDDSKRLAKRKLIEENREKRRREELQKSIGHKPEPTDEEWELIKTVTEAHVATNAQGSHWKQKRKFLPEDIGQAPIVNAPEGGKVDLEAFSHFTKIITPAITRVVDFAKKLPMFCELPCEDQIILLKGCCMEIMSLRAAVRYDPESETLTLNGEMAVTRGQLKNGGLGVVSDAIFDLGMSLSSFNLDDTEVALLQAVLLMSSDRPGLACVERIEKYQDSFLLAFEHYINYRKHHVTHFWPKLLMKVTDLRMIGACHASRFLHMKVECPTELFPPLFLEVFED
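A fluorescence polarization screen tested compounds at multiple concentrations against complex formation between 0.6 uM TRb ligand-binding domain and 20 nM Texas Red SRC2 peptide, with 1 uM T3 present; readout after 5 hr.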
Numbers stand for hits; n = inactive; u = inconclusive; x = not tested or not shown; [ ] = remark or other dose. Unless noted, the call rests on the fitted dose curve; in most records, active means well fitted curve in the direction sought with a large enough effect; inconclusive means small, poorly fitted or top-dose-only effect, or another doubt; inactive means no such curve, though single readings can be large; an effect the other way counts as inactive or inconclusive.

SMILES	Tau fibril FP	Tau fluor cs	TR SRC2 fluor cs	Tau ThT inhib	TRb-SRC2 inh
COc1ccc(OC)c(NC(=O)C(C)n2c(=O)cc(C)c3c(C)nn(-c4ccccc4)c32)c1 (stereo unspecified)	n	n	n	n	n
Cc1cc2ccccn2c1C(=O)c1ccc(N/N=C/c2ccc(C(=O)O)cc2)c([N+](=O)[O-])c1	n	n	n	3.2µM	n
Cc1ccc(N=c2ssnc2Cl)cc1	u	n	n	14µM	n
COc1cc(/C=C/c2ccc3c(Br)cc(Br)c(O)c3n2)ccc1O	n	5µM[quencher]	n	3.5µM	n
N#Cc1cc2c(=O)n3ccccc3nc2n(-c2nnc(SCc3ccc(F)cc3)s2)c1=O	n	n	n	n	n
O=C(NCCc1nc2ccccc2n1Cc1ccccc1)c1ccco1	n	n	n	n	n
CCOC(=O)c1cnc2ccc(C(=O)OC)cc2c1Nc1ccc(N2CCOCC2)cc1	n	u	n	14µM	n
O=c1[nH]c(=O)c2nnc(N/N=C\c3ccc(O)cc3)nc2[nH]1	n	n	n	4µM	n
CCCOP(=O)(c1ccc(N(C)C)cc1)C(Nc1ccccc1)c1ccc(N(C)C)cc1 (stereo unspecified)	n	n	32µM[quencher]	n	n
O=C(Nc1ccc(C2=NCCN2)cc1)c1ccc(C(=O)Nc2ccc(C3=NCCN3)cc2)c([N+](=O)[O-])c1	n	u	n	4.47µM	n
CCOC(=O)c1cccc(NC(=O)COc2ccc3c(C)cc(=O)oc3c2)c1	u	n	n	u	n
Nc1c(C(=O)c2ccc(Br)s2)oc2ccccc12	n	u	n	10µM	n
O=c1c2ccccc2nc(COc2ccccc2)n1/N=C/c1c[nH]c2ccccc12	u	u	n	n	n
CC(=O)C1=C(c2ccccc2)N(C(C)=O)n2c(C)nnc2S1	u	n	n	11µM	n
C[C@H](NC(=O)c1nc[nH]c1C(=O)N[C@H](C)c1ccccc1)C(=O)OCc1ccccc1	n	n	n	n	n
COc1ccc2c(c1)Cc1sc(NC(=O)c3cccs3)nc1-2	u	u	n	13µM	u
Cc1cc(C)c2c(=O)cc(C(=O)Nc3ccc(S(=O)(=O)Nc4onc(C)c4C)cc3)oc2c1	n	u	126µM[quencher]	u	n
CCOC(=O)c1ccc(NS(=O)(=O)c2ccc3[nH]c4c(c3c2)CCCCC4)cc1	u	6.31µM[quencher]	n	n	n
CC1=C(C#N)C(=O)NC(=O)/C1=C\c1ccc(-c2ccc(C)cc2[N+](=O)[O-])o1	u	u	n	16µM	n
COc1ccc(Sc2ccccc2CN(C)C)cc1OC	n	n	n	n	n
COc1ccc(O[C@H]2C=C[C@@H](c3ccccc3)O[C@@H]2CON=C(C)C)cc1	n[11.6 µM]	n[11.6 µM]	n[11.2 µM]	n[11.5 µM]	n[11.2 µM]
COc1cc(/C=N/N(C)C)cc(Br)c1O	n	n	n	n	n
O=C(NCCNC(=O)c1cc(OCC(F)(F)F)ccc1OCC(F)(F)F)Nc1ccc(OC(F)(F)F)cc1	3.5µM	n	n	n	n
O=S(=O)(NCCNS(=O)(=O)c1cccs1)c1cccs1	n	n	n	n	n
CC(Oc1ccc(Cl)cc1Cl)c1nc(-c2ccc(NC(=O)c3cccnc3)cc2)no1 (stereo unspecified)	16µM	u	n	n	n
SMILES	Tau fibril FP	Tau fluor cs	TR SRC2 fluor cs	Tau ThT inhib	TRb-SRC2 inh
CNC(=O)c1cccnc1Nc1cccc(C(F)(F)F)c1	n	n	n	n	n
CN(C)c1ccc(C(=O)Nc2nc3c(s2)CCCC3)cc1	n	u	n	7.9µM	n
COC(=O)NC(c1ccc(F)cc1)C(C(C)=O)C(=O)OC (stereo unspecified)	n[11.6 µM]	n[11.6 µM]	n[11.2 µM]	n[11.5 µM]	n[11.2 µM]
COC(=O)c1cc2sc(Cl)cc2n1Cc1nc(-c2ccccc2F)oc1C	n	n	25µM[quencher]	n	n
Nc1nonc1C(=O)NCCN=Cc1cc(Cc2ccccc2)cc(Br)c1O	u	u	n	28µM	n
COc1nc(Nc2ccc(O)cc2)nc(OC(C(F)(F)F)C(F)(F)F)n1	n	u	n	n	n
COc1ccc(NC(=S)Nc2cccc3cnccc23)cc1	u	n	n	u	n
CCCN(CCC)c1c([N+](=O)[O-])cc(C(F)(F)F)c(N)c1[N+](=O)[O-]	x	x	n	x	n
CSc1nc2ccc(NS(=O)(=O)c3cccc(Cl)c3Cl)cc2s1	n	n	1.1µM[quencher]	n	n
Cc1ccc2nc(/C(C#N)=C/c3ccc(-c4ccc(F)cc4F)o3)[nH]c2c1	n	n	n	n	n
Cc1ccc(C)c(CSc2nnc(C)n3c2cc2sccc23)c1	n	n	n	u	n
COc1ccc(CNC(=O)CN2C(=O)CCCc3ccccc32)cc1	n	n	n	n	n
Cc1ccsc1/C=N/NC(=O)CO	n	n	n	n	n
CCOc1ccc(C2C(C(=O)OC)=C(C)NC3=C2C(=O)c2ccccc23)cc1OC (stereo unspecified)	n	16µM[quencher]	n	u	n
COc1ccc(NC(=O)CCCN2C(=O)/C(=C\c3ccco3)SC2=S)cc1	u	u	u	15.8µM	u
Cc1[nH]n(-c2ncc(-c3ccccc3)s2)c(=O)c1C(c1ccc(Br)cc1)C(C#N)C#N (stereo unspecified)	35.5µM	u	n	8.91µM	n
CCOc1ccc(S(=O)(=O)NCc2cccnc2)cc1C	n	n	n	n	n
c1ccc(NC2=Nc3cccc4cccc2c34)cc1	n	u	n	u	n
COc1ccc(C2CC(=O)N(CC(=O)Nc3ccc(C(C)=O)cc3)c3ccccc3S2)cc1OC (stereo unspecified)	n	u	n	n	n
Cc1ccc(CNC(=O)CCCn2c(=O)[nH]c3ccc(Br)cc3c2=O)cc1	n	n	n	n	n
CC1CCCN(c2ccc(C(=O)Nc3nnc(C4CC4)s3)cc2[N+](=O)[O-])C1 (stereo unspecified)	u	n	n	4µM	n
Cc1cc(C)c2c(c1)c(C)cc1nnc(SCC(=O)c3ccc(F)cc3)n12	n	n	n	n	n
Cc1cc(C)c(NC(=O)C(=O)NCC(c2cccnc2)N2CCN(Cc3ccccc3)CC2)c(C)c1 (stereo unspecified)	n	u	n	n	n
Cc1ccc(O)c(C(=O)/C=C/c2ccc3c(c2)OCCO3)c1	n	n	n	16µM	n
CC(=O)Nc1ccc(S(=O)(=O)Nc2nnc(CC(C)(C)C)s2)cc1	n	n	n	4µM	n
CCOCCOCCOCCO	x	x	n	x	n
Cc1c(N2C(=O)/C(=C\c3ccccc3O)SC2=S)c(=O)n(-c2ccccc2)n1C	u	n	n	32µM	n
Cn1c(=O)c(NCCc2ccccc2)c2c3c(cccc31)C(=O)c1ccccc1-2	n	n	45µM[fluorescent]	n	28µM
O=S1(=O)c2ccccc2N(Cc2cccc(C(F)(F)F)c2)c2ccccc21	n	n	n	n	n

Compound activity from PubChem.
